Measured values: the supplement of paper PMC10646978
± gives the standard deviation.

How the values were obtained:
Conditions in all cases: modulator concentration 10 µM
[1] = test system: RAW-Dual (murine macrophage reporter line); experiment: NF-kB reporter (SEAP) activity fold change vs agonist alone; higher = enhanced NF-kB activity
Method in brief: (§1)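 In 384-well plates holding 50 000 RAW-Dual murine macrophage reporter cells per well, compound at 10 μM final was pre-incubated for 1 hour at 37 °C, after which a PRR agonist was added overnight. Supernatant SEAP read with QUANTI-Blue at 620 nm absorbance reported NF-κB, and Lucia luciferase read with QUANTI-Luc luminescence reported IRF. Fold change values come from dividing each reporter signal by the mean of agonist-only control wells on the same plate, averaged over replicate plates with propagated errors.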

[2] = test system: RAW-Dual (murine macrophage reporter line); experiment: IRF reporter (Lucia luciferase) activity fold change vs agonist alone; higher = enhanced IRF activity
Method in brief: as §1

[3] = test system: RAW-Dual (murine macrophage reporter line); experiment: viability score (confluency relative to resting cells, overnight) (fraction); higher = more viable, active = viable (0.7 or more)
Method in brief: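 A compound met the cutoff when both of two confluency masks exceeded 70% of resting cells. Those masks were made with IncuCyte software from IncuCyte images of RAW-Dual macrophages treated overnight at 10 μM final. This is the basis of the viability score, which is confluency relative to resting cells.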

[4] = agonist: CpG ODN 1826 0.5 ug/mL

SMILES	NF-kB reporter [1, 4]	NF-kB reporter ([1]; agonist: LPS 0.1 ug/mL)	NF-kB reporter ([1]; agonist: MPLA […])	IRF reporter ([2]; agonist: 3'3'-cGAMP 10 ug/mL)	IRF reporter ([2]; agonist: LPS 0.1 ug/mL)	IRF reporter ([2]; agonist: MPLA […])	viability score [3]
COc1ccc(NC(=O)c2cn(-c3cc(N4CCCCC4)ncn3)cn2)cc1F	1.31 ± 0.074	1.13 ± 0.086	1.22 ± 0.035	1.52 ± 0.45	1.01 ± 0.1	1.23 ± 0.3	0.97 (active)
COC(=O)C1=C(C)N(Cc2ccccc2)C(=O)C1=Cc1ccc(C)cc1	0.59 ± 0.048	0.655 ± 0.05	0.749 ± 0.069	0.4 ± 0.02	1.08 ± 0.068	0.948 ± 0.092	0.998 (active)
CCn1cc(C(=O)NN)c(=O)c2cc(F)c(N3CCCCCC3)cc21	0.966 ± 0.076	0.98 ± 0.091	0.979 ± 0.12	0.965 ± 0.035	1.29 ± 0.11	1.19 ± 0.12	1.01 (active)
CCN(CC)c1ccc(C2Nc3ccccc3-c3nnc(SC)nc3O2)c(OC)c1 (centres undefined)	0.889 ± 0.07	0.986 ± 0.066	0.985 ± 0.059	0.954 ± 0.024	1.39 ± 0.24	0.87 ± 0.076	1.01 (active)
C#CCN(C)Cc1ccccc1.Cl	0.99 ± 0.11	0.895 ± 0.059	0.98 ± 0.021	0.967 ± 0.075	1.01 ± 0.11	0.833 ± 0.2	0.999 (active)
CC(C)(C)c1cc(CCC(=O)NN)cc(C(C)(C)C)c1O	0.8 ± 0.066	0.816 ± 0.06	0.926 ± 0.096	0.519 ± 0.022	1.15 ± 0.12	1.24 ± 0.2	1.02 (active)
CCN1CCCC1CNC(=O)c1cc(S(=O)(=O)CC)c(N)cc1OC (centres undefined)	1.69 ± 0.23	1.28 ± 0.32	1.23 ± 0.089	0.819 ± 0.032	0.957 ± 0.29	0.808 ± 0.12	0.994 (active)
Cc1ccc(F)c(NC(=O)Nc2ccc(-c3cccc4[nH]nc(N)c34)cc2)c1	0.692 ± 0.1	0.758 ± 0.2	1.59 ± 0.16	0.102 ± 0.0067	1.04 ± 0.22	1.19 ± 0.38	0.829 (active)
COC(=O)CNC(c1ccccc1)c1cc(Br)ccc1NC(=O)c1ccccc1Br (centres undefined)	0.826 ± 0.07	0.777 ± 0.041	1.52 ± 0.053	0.632 ± 0.035	1.1 ± 0.14	1.52 ± 0.22	0.988 (active)
Br.COc1ccc2c3c1O[C@H]1C[C@@H](O)C=C[C@@]31CCN(C)C2	0.95 ± 0.071	1.03 ± 0.052	0.947 ± 0.024	0.912 ± 0.08	0.995 ± 0.042	1.11 ± 0.14	1.01 (active)
COc1cc2nc(N3CCN(C(=O)c4ccco4)CC3)nc(N)c2cc1OC [Prestw-947]	0.258 ± 0.041	1.09 ± 0.083	1.14 ± 0.11	1.59 ± 0.049	1.28 ± 0.18	1.48 ± 0.33	0.971 (active)
CCCN(CCC)C(=O)C1=Cc2ccc(-c3ccc(C(=O)N4CCCC4)cc3)cc2N=C(N)C1	0.432 ± 0.022	1.08 ± 0.17	1.12 ± 0.11	0.724 ± 0.034	1.29 ± 0.29	1.58 ± 0.49	0.957 (active)
NS(=O)(=O)c1ccc2c(c1)C1C=CCC1C(C(=O)O)N2 (centres undefined)	0.586 ± 0.049	0.992 ± 0.15	1.01 ± 0.075	0.8 ± 0.043	0.931 ± 0.055	1.01 ± 0.089	0.997 (active)
COc1ccc(C=NN2CCN(C)CC2)c(OC)c1	0.84 ± 0.065	0.95 ± 0.047	1.04 ± 0.09	0.914 ± 0.056	1.25 ± 0.08	1.33 ± 0.11	1.01 (active)
CCOc1ccc2nc(SC3CC(=O)N(c4cccc(Cl)c4)C3=O)sc2c1 (centres undefined)	0.954 ± 0.091	1.04 ± 0.058	0.785 ± 0.047	0.778 ± 0.046	1.11 ± 0.079	1.04 ± 0.16	1.01 (active)
CCc1ccc2ncc(C#N)c(Nc3cc(OC)c(OC)c(OC)c3)c2c1.Cl	1.37 ± 0.071	1.24 ± 0.17	0.931 ± 0.066	0.712 ± 0.038	0.607 ± 0.078	0.725 ± 0.17	0.903 (active)
O=C(C=Cc1ccccc1)c1ccc(OC2OC(CO)C(O)C(O)C2O)cc1O (centres undefined)	1.18 ± 0.068	1.03 ± 0.082	0.94 ± 0.07	1.02 ± 0.039	1.32 ± 0.087	1.2 ± 0.17	0.986 (active)
COc1ccc(-c2noc(-c3ccc(=O)n(Cc4ncc(C)c(OC)c4C)c3)n2)cc1F	0.91 ± 0.058	0.944 ± 0.083	1.06 ± 0.073	0.961 ± 0.044	1.17 ± 0.24	1.31 ± 0.51	0.956 (active)
CN1CCN(c2ccc(-c3cccc(NC(=O)COc4ccc(Cl)cc4Cl)c3)nn2)CC1	0.46 ± 0.09	0.922 ± 0.086	1 ± 0.13	0.65 ± 0.043	1.16 ± 0.18	1.12 ± 0.29	0.982 (active)
O=S1(=O)CCC(NCc2ccccc2C(F)(F)F)C1 (centres undefined)	0.997 ± 0.095	1.13 ± 0.11	0.978 ± 0.08	1.02 ± 0.071	1.03 ± 0.092	1.04 ± 0.32	1 (active)
COC1(C)CCC2OC2(C)CCC2C1CC2(C)C (centres undefined)	1.31 ± 0.31	1.06 ± 0.053	1.04 ± 0.12	1.03 ± 0.041	1.28 ± 0.15	1.17 ± 0.13	0.87 (active)
Cc1ccccc1C(=O)Nc1nc(C(C)(C)C)cs1	0.519 ± 0.056	0.997 ± 0.047	1.12 ± 0.11	0.777 ± 0.047	1.23 ± 0.13	1.35 ± 0.13	1 (active)
O=S1(=O)N=C(Oc2ccc3ccccc3c2)c2ccccc21	0.889 ± 0.15	1.23 ± 0.1	1.22 ± 0.21	0.91 ± 0.063	0.942 ± 0.14	0.991 ± 0.11	0.992 (active)
CC(=O)N1CCC(Cn2ccc3cccnc32)CC1	1.04 ± 0.078	1.02 ± 0.11	0.996 ± 0.048	0.949 ± 0.035	0.957 ± 0.056	1.02 ± 0.11	0.994 (active)
CC(C)N(C(=O)c1ccc(C(=O)NCc2ccc(S(N)(=O)=O)cc2)cc1)C(C)C	0.974 ± 0.057	1.07 ± 0.079	0.909 ± 0.072	0.961 ± 0.033	1.51 ± 0.12	1.21 ± 0.18	1 (active)
CCOC(=O)[C@H](CCc1ccccc1)N[C@@H](C)C(=O)N1CCC[C@H]1C(=O)O.O=C(O)/C=C\C(=O)O	1.05 ± 0.09	1.01 ± 0.11	1 ± 0.054	1.01 ± 0.085	0.916 ± 0.04	0.868 ± 0.2	1 (active)
COc1cc2c(cc1OC)C1Cc3ccc(OC)c(OC)c3CN1CC2 (centres undefined)	0.932 ± 0.24	0.87 ± 0.044	0.949 ± 0.067	0.871 ± 0.052	1.09 ± 0.14	1.15 ± 0.17	1 (active)
